From PubChem BioAssay (Tox21)
Results filed as inconclusive are left out. The source made the active and inactive calls. Unless noted, the call rests on the fitted dose curve; in most records, active means well fitted curve in the direction sought with a large enough effect in the repeat runs; inconclusive means weak or mixed curves; inactive means no such curve, though single readings can be large; an effect the other way counts as inactive or inconclusive.

Assays:
[1] = target: Thyrotropin receptor (Homo sapiens) (UniProt P16473); experiment: qHTS assay to identify small molecule agonists of the thyroid stimulating hormone receptor (TSHR) signaling pathway (AID 1224843; calls by dose curve; further: nearly all actives have a fitted effect of over 45% in size)
Chain of Thyrotropin receptor (Homo sapiens) (P16473 whole entry, looked up): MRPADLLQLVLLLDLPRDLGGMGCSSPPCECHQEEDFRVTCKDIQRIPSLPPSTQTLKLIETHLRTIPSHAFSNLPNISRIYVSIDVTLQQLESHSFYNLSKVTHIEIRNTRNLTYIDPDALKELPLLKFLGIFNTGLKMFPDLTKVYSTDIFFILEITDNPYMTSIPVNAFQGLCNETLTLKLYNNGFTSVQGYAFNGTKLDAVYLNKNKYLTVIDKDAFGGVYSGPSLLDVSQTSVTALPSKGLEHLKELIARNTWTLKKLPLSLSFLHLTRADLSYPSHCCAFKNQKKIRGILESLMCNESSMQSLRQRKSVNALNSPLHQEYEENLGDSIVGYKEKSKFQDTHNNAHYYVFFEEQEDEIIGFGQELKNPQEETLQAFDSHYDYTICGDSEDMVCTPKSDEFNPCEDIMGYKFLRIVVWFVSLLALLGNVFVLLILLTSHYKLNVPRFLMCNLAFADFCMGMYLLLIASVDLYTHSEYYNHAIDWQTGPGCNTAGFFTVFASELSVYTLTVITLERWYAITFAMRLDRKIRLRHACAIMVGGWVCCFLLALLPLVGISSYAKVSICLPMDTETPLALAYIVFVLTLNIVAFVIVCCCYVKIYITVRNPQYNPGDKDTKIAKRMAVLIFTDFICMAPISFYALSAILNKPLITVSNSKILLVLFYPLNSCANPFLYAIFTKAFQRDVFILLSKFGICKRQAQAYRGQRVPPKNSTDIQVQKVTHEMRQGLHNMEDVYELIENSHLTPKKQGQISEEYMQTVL
Procedure, shortened: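 TSHR-expressing HEK293 cells (800 per well) were exposed to compounds for 30 min at room temperature. cAMP was then detected by HTRF competition with cAMP-d2 and anti-cAMP cryptate, read after 1 h at room temperature. Fifteen concentrations, triplicate.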

[2] = qHTS assay to identify small molecule agonists of the estrogen related receptor (ERR) signaling pathway from Tox21 library (AID 1224849; calls by dose curve; further: nearly all actives have a fitted effect of over 15% in size); conditions: ERR reporter cell line, ONE-Glo luciferase, 18 h; at 92.4 µM (top of the series) unless noted
Procedure, shortened: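 ERR reporter cell line (NTP) seeded, rested 6 h at 37 C/5% CO2, then pinned with Tox21 compounds in DMSO. After 18 h at 37 C, ONE-Glo luciferase luminescence was read following 30 min at room temperature.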

[3] = qHTS RealTime-Glo MT Cell Viability Assay in HepG2 cells - 24 hour (AID 1224867); further: nearly all actives have a fitted effect of over 50% in size; further: potency means the concentration at half of the fitted maximal effect
Procedure, shortened: (§1)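 Cell number in HepG2 cultures estimated from NanoLuc luminescence generated by metabolic reduction of a prosubstrate by living cells. The homogeneous, nonlytic format allowed repeated reads at 0, 8, 16, 24, 32 and 40 h of compound exposure.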

[4] = qHTS RealTime-Glo MT Cell Viability Assay in HEK293 cells - 32 hour (AID 1224868); further: nearly all actives have a fitted effect of over 50% in size; further: potency means the concentration at half of the fitted maximal effect
Procedure, shortened: (§2)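 Homogeneous bioluminescent viability format in HEK293 cells (600 cells/well). Following 5 h at 37 C/5% CO2, 23 nL compound was pintooled; the signal was measured repeatedly during 40 h incubation.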

[5] = A CellTox Green Cytotoxicity Assay to monitor cytotoxicity in HEK293 cells - 0 hour (AID 1224869); further: nearly all actives have a fitted effect of over 50% in size
Procedure, shortened: (§3)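 HEK293 cells premixed with CellTox Green dye were seeded at 600 cells/well and left 5 h at 37 C/5% CO2 before pin transfer of 23 nL compound in DMSO. Fluorescence from dye bound to dead-cell DNA was read during 40 h treatment.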

[6] = qHTS RealTime-Glo MT Cell Viability Assay in HepG2 cells - 40 hour (AID 1224870); further: nearly all actives have a fitted effect of over 50% in size; further: potency means the concentration at half of the fitted maximal effect
Procedure, shortened: (§4)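 HepG2 cells mixed with RealTime-Glo MT reagents (NanoLuc plus cell-permeant prosubstrate) were seeded at 600 cells/well, incubated 5 h at 37 C/5% CO2, then pinned with compounds in DMSO; nonlytic luminescence tracked viability during 40 h treatment.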

[7] = A CellTox Green Cytotoxicity Assay to monitor cytotoxicity in HEK293 cells - 40 hour (AID 1224871); further: nearly all actives have a fitted effect of over 45% in size; further: potency means the concentration at half of the fitted maximal effect
Procedure, shortened: as §3

[8] = qHTS RealTime-Glo MT Cell Viability Assay in HepG2 cells - 8 hour (AID 1224873); further: nearly all actives have a fitted effect of over 55% in size
Procedure, shortened: as §4

[9] = qHTS RealTime-Glo MT Cell Viability Assay in HEK293 cells - 40 hour (AID 1224874); conditions: RealTime-Glo luminescence; max response: hits give low values; further: nearly all actives have a fitted effect of over 50% in size; further: potency means the concentration at half of the fitted maximal effect
Procedure, shortened: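 HEK293 cells mixed with RealTime-Glo reagents (NanoLuc plus cell-permeant prosubstrate) at 600 cells/well, preincubated 5 h at 37 C/5% CO2, then given 23 nL compound in DMSO. Nonlytic luminescence from viable cells was read at 0, 8, 16, 24, 32 and 40 h.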

[10] = A CellTox Green Cytotoxicity Assay to monitor cytotoxicity in HEK293 cells - 24 hour (AID 1224875); further: nearly all actives have a fitted effect of over 45% in size; further: potency means the concentration at half of the fitted maximal effect
Procedure, shortened: as §3

[11] = A CellTox Green Cytotoxicity Assay to monitor cytotoxicity in HepG2 cells - 16 hour (AID 1224876); further: nearly all actives have a fitted effect of over 45% in size; further: potency means the concentration at half of the fitted maximal effect
Procedure, shortened: (§5)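 HepG2 cells were seeded together with the CellTox Green dye at 600 cells/well, left 5 h at 37 C/5% CO2, then given compounds in DMSO. Fluorescence from dye bound to dead-cell DNA was read repeatedly over 40 h of treatment at 37 C.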

[12] = qHTS RealTime-Glo MT Cell Viability Assay in HepG2 cells - 32 hour (AID 1224877); further: nearly all actives have a fitted effect of over 55% in size; further: potency means the concentration at half of the fitted maximal effect
Procedure, shortened: as §1

[13] = A CellTox Green Cytotoxicity Assay to monitor cytotoxicity in HepG2 cells - 24 hour (AID 1224878); further: nearly all actives have a fitted effect of over 45% in size; further: potency means the concentration at half of the fitted maximal effect
Procedure, shortened: as §5

[14] = A CellTox Green Cytotoxicity Assay to monitor cytotoxicity in HepG2 cells - 40 hour (AID 1224879); further: nearly all actives have a fitted effect of over 40% in size; further: potency means the concentration at half of the fitted maximal effect
Procedure, shortened: as §5

[15] = qHTS assay to identify small molecule agonists of the hypoxia (HIF-1) signaling pathway - cell viability counter screen (AID 1224844; calls by dose curve; further: nearly all actives have a fitted effect of over 50% in size)
Procedure, shortened: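 HRE-bla ME-180 cells in medium with 0.5% dialyzed FBS were preincubated 5 hrs at 37C, exposed to compounds for 17 hrs, then viability was read as CellTiter-Glo luminescence after 30 min at room temperature, in the reporter wells.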

[16] = qHTS assay to identify small molecule agonists of H2AX (AID 1224845; active means well fitted activation curve with a large enough effect in the signal ratio in the repeat runs, not every such curve was filed as active; the % refers to the signal ratio; further: potency means the concentration at half of the fitted maximal effect)
Procedure, shortened: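 Wild-type CHO-K1 cells plated overnight, then exposed 3 hr at 37C to compounds at 15 concentrations (0.76% DMSO). Lysed, then HTRF anti-pH2AX(S139)-cryptate/anti-H2AX-d2 detection after 24 hr at room temperature; emissions 665 and 620 nm.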

[17] = qHTS assay to identify small molecule agonists of the hypoxia (HIF-1) signaling pathway (AID 1224846; active means well fitted activation curve with a large enough effect in the signal ratio in the repeat runs, not every such curve was filed as active; the % refers to the signal ratio)
Procedure, shortened: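 HRE-bla ME-180 cells (beta-lactamase reporter under hypoxia response element) were plated at 2,000 cells/well in medium with 0.5% dialyzed FBS, rested 5 hrs, then given compounds in DMSO for 17 hrs at 37C, 5% CO2. Reporter induction was read with CCF4-AM FRET substrate.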

[18] = qHTS assay to identify small molecule agonists of H2AX - cell viability counter screen (AID 1224847; calls by dose curve; further: nearly all actives have a fitted effect of over 30% in size; further: potency means the concentration at half of the fitted maximal effect)
Procedure, shortened: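 Counter-screen for viability: CellTiter-Glo ATP luminescence read after 3 h compound treatment (15-point titration, 0.76% DMSO final) of CHO-K1 cells at 37C, with 30 min room-temperature reagent incubation.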

[19] = qHTS RealTime-Glo MT Cell Viability Assay in HEK293 cells - 16 hour (AID 1224872); further: nearly all actives have a fitted effect of over 50% in size; further: potency means the concentration at half of the fitted maximal effect
Procedure, shortened: as §2

[20] = qHTS assay to identify small molecule antagonists of the estrogen related receptor (ERR) signaling pathway from Tox21 library (AID 1224848); further: nearly all actives have a fitted effect of over 50% in size; further: potency means the concentration at half of the fitted maximal effect
Procedure, shortened: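 Cells: ERR line, 2,000/well; 6 h preincubation 37 C/5% CO2. Cpd in DMSO via pin tool; 18 h, 37 C. ONE-Glo, 30 min RT, luminescence.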
On the % scale 0 is the no-effect control and ±100 the full control effect.

CN1CCCC(CC2c3ccccc3Sc3ccccc32)C1 (stereo not drawn)
inactive: Potency [1] | activity change, positive = activation [2] -39.8% [at 42.5 µM] | Potency [5] | Potency [8]
active: Potency [3] 23.9 µM | Potency [4] 23.9 µM | Potency [6] 26.8 µM | Potency [7] 23.9 µM | Potency [9] 23.9 µM | Potency [10] 23.9 µM | Potency [11] 23.9 µM | Potency [12] 23.9 µM | Potency [13] 21.3 µM | Potency [14] 23.9 µM

O=C1c2ccccc2C(=O)N1CCc1noc(-c2ccc(CN3CCCCCC3)s2)n1
inactive: Potency [15] | Potency [16] | outcome [17] | Potency [3] | Potency [6] | Potency [10] | Potency [12]
active: Potency [18] 92.3 µM | Potency [4] 35.7 µM | Potency [7] 40 µM | Potency [19] 22.5 µM | Potency [9] 20.1 µM | Potency [11] 20.1 µM | Potency [13] 31.8 µM | Potency [14] 35.7 µM

CC1=C(CC=O)C(C)(C)CCC1
inactive: Potency [15] | Potency [16] | outcome [17] | Potency [3] | Potency [4] | Potency [5] | Potency [6] | Potency [7] | Potency [19] | Potency [8] | max response [9] -9.82% | Potency [10] | Potency [11] | Potency [12] | Potency [13] | Potency [14]

O=C(/C=C/c1ccccc1)OCCc1ccccc1
inactive: Potency [15] | Potency [16] | outcome [17] | Potency [18] | Potency [3] | Potency [4] | Potency [5] | Potency [6] | Potency [19] | Potency [8] | max response [9] -0.613% | Potency [10] | Potency [11] | Potency [12] | Potency [13] | Potency [14]

CN1C(=O)N(c2ccccc2Br)Cc2cnc(Nc3ccc4c(c3)OCC(CO)O4)nc21 (stereo not drawn)
inactive: Potency [15] | Potency [16] | activity change, positive = activation [2] -69.6% | Potency [5] | Potency [10] | Potency [11]
active: Potency [18] 31.8 µM | Potency [20] 8.63 µM | Potency [4] 6.16 µM | Potency [9] 4.36 µM

COc1cc(Nc2c(C#N)cnc3cc(OCCCN4CCN(C)CC4)c(OC)cc23)c(Cl)cc1Cl
active: Potency [16] 7.8 µM | Potency [18] 55.2 µM | Potency [4] 8.49 µM | Potency [6] 23.9 µM | Potency [19] 19 µM | Potency [9] 7.56 µM | Potency [10] 21.3 µM | Potency [11] 23.9 µM | Potency [12] 21.3 µM | Potency [13] 16.9 µM | Potency [14] 9.52 µM
inactive: Potency [15] | outcome [17] | Potency [5]

CC(C)(C)C(=O)C(=O)O
inactive: Potency [15] | Potency [16] | outcome [17] | Potency [18] | Potency [3] | Potency [4] | Potency [5] | Potency [7] | Potency [8] | max response [9] 0.984% | Potency [11] | Potency [13]

O=C1NCCN1CCO
inactive: Potency [15] | Potency [16] | outcome [17] | Potency [18] | Potency [3] | Potency [4] | Potency [5] | Potency [6] | Potency [19] | Potency [8] | max response [9] 15.9% | Potency [10] | Potency [11] | Potency [12] | Potency [13] | Potency [14]

CC1(C)[C@@H](OC(=O)CCC(=O)O)CC[C@]2(C)[C@H]3C(=O)C=C4[C@@H]5C[C@@](C)(C(=O)O)CC[C@]5(C)CC[C@@]4(C)[C@]3(C)CC[C@@H]12
inactive: Potency [1] | Potency [16] | Potency [20] | activity change, positive = activation [2] 1.84% [at 42.5 µM] | Potency [3] | Potency [4] | Potency [5] | Potency [19] | Potency [8] | max response [9] 10.8% | Potency [10] | Potency [11] | Potency [12] | Potency [13] | Potency [14]

CN(C)CCC=C1c2ccccc2C=Cc2ccccc21
active: Potency [11] 23.9 µM | Potency [13] 23.9 µM | Potency [14] 23.9 µM
inactive: Potency [15] | Potency [16] | Potency [18] | Potency [20] | activity change, positive = activation [2] -12.5% [at 42.5 µM] | Potency [3] | Potency [5] | Potency [6] | Potency [19] | Potency [8] | Potency [10] | Potency [12]

CC1(C)[C@H](C(=O)O)N2C(=O)C[C@H]2S1(=O)=O
inactive: Potency [15] | Potency [16] | outcome [17] | Potency [18] | Potency [20] | activity change, positive = activation [2] 5.98% [at 42.5 µM] | Potency [3] | Potency [4] | Potency [5] | Potency [7] | Potency [8] | max response [9] 1.99% | Potency [10] | Potency [11] | Potency [12] | Potency [13] | Potency [14]

CCOC(=O)c1ccc(O)c(O)c1
inactive: Potency [1] | outcome [17] | Potency [18] | Potency [3] | Potency [4] | Potency [5] | Potency [7] | Potency [19] | Potency [8] | max response [9] -21.6% | Potency [10] | Potency [12] | Potency [13] | Potency [14]

O=C1CCCCCCCCCCOCCCCO1
inactive: Potency [15] | Potency [16] | outcome [17] | Potency [18] | Potency [3] | Potency [4] | Potency [5] | Potency [6] | Potency [19] | Potency [8] | max response [9] -14.4% | Potency [11] | Potency [12] | Potency [13] | Potency [14]
active: Potency [7] 49 µM | Potency [10] 49 µM

CC[N+](CC)(CCNC(=O)C(=O)NCC[N+](CC)(CC)Cc1ccccc1Cl)Cc1ccccc1Cl
inactive: Potency [15] | Potency [16] | outcome [17] | Potency [18] | activity change, positive = activation [2] 8.73% [at 42.5 µM] | Potency [3] | Potency [4] | Potency [5] | Potency [6] | Potency [7] | Potency [19] | Potency [8] | max response [9] 0.73% | Potency [10] | Potency [11] | Potency [13] | Potency [14]
